Out of some 200,000 compounds screened, about 18,000 (9%) were called active. This excerpt belongs to a sample that is enriched for actives. A number with no mark means an inactive call. Rule as the data show it: active = inhibition above about 50%; inactive = the rest.
assay: antileishmanial activity against promastigotes – primary screen (AID 1063); settings: Leishmania major promastigotes, resazurin fluorescence viability; at 10 µM; active compounds read high;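 also: promastigotes grown with compound for 44 hours at 28 °C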

Row | SMILES | inhibition
1 | COC(=O)C1=C(C)NC(=O)CC1c1ccccc1OC (stereo not drawn) | -5.13%
2 | C=CCCC(=O)Nc1nc(C)c(-c2csc(Nc3ccc(Cl)cc3)n2)s1 | 40.7%
3 | CCOC(=O)C1=C(CN2CCc3ccccc32)NC(=O)NC1c1cc(C)ccc1C (stereo not drawn) | 11.4%
4 | CCn1c(SCC(=O)N(C)C2CCS(=O)(=O)C2)nnc1-c1cccs1 (stereo not drawn) | -1.56%
5 | CC1CCCCN1C(=S)NCc1ccccc1 (stereo not drawn) | -0.34%
6 | COC(=O)c1c(C)[nH]c(C)c1-c1ccc([N+](=O)[O-])cc1 | 12.6%
7 | Clc1ccc(-c2ncc3ccccn23)c(Cl)c1 | 4.32%
8 | CN(C)CCCN1C(=O)CSC1c1ccc([N+](=O)[O-])cc1 (stereo not drawn) | 46.8%
9 | O=C(O)CCC(=O)N(Cc1ccco1)c1nc(-c2ccccc2)cs1 | -11.4%
10 | COc1cc2nc(CN(C)Cc3ccc(F)cc3)[nH]c(=O)c2cc1OC | 9.19%
11 | CC1(C)CC(=O)c2ccc(O)cc2O1 | -5.54%
12 | COc1ccc(CCNc2nc(-c3cccc(NC(C)=O)c3)cs2)cc1OC | 3.47%
13 | COC(=O)c1ccc(CN2CCC(CO)(Cc3ccc(OC)cc3)CC2)cc1 | 86.4% (active)
14 | CCNS(=O)(=O)c1ccc(NC(=O)c2cncc(Br)c2)cc1 | 50.3% (active)
15 | Cc1ccccc1NC(=O)c1nn(-c2ccc(F)c(F)c2)ccc1=O | -0.26%
16 | Cc1cc(NC(C)C)n2c(nc3ccccc32)c1C#N | 0.11%
17 | O=C1CCC(CCC(=O)N2CCCC(C(=O)c3ccc(Cl)cc3)C2)=NN1 (stereo not drawn) | -5.05%
18 | COC(=O)c1ccc(/C=N/OCC(=O)Nc2cc(F)ccc2F)cc1 | 6.63%
19 | O=C(NCC1CCN(Cc2ccccc2Cl)CC1)Nc1cccc(Cl)c1 | 76.4% (active)
20 | Cc1cccc(NC(=S)Nc2ccc(Cl)c(Cl)c2)c1 | 33.5%
21 | O=C(O)c1ccccc1-c1ccccc1C(=O)Nc1nccs1 | -1.78%
22 | O=C(CS(=O)(=O)c1ccccc1)Nc1ccc(S(=O)(=O)Nc2ccccn2)cc1 | -6.61%
23 | N/C(=N\OC(=O)c1ccc([N+](=O)[O-])cc1)c1ccccn1 | 1.71%
24 | CN(C)Cc1ccccc1C1(O)c2ccccc2CSc2ccccc21 (stereo not drawn) | 77.4% (active)

Row | SMILES | inhibition
25 | COc1ccc(CCNC(=O)CN(c2ccccc2)S(C)(=O)=O)cc1 | -6.75%
26 | CCCNC(=S)N1CCCC(c2nc3ccccc3[nH]2)C1 (stereo not drawn) | 7.49%
27 | Cc1nn(C)c(Oc2ccccc2)c1[N+](=O)[O-] | 6.23%
28 | CC(C)CCN1CCN(C/C=C/c2ccco2)CC1CCO (stereo not drawn) | 5.83%
29 | NNC(=O)C1CC(O)CN1S(=O)(=O)c1ccc(Cl)cc1 (stereo not drawn) | 4%
30 | O=C(Nc1ccc(F)cc1)N1CCCC(c2nc3c(nnn3Cc3ccccc3Cl)c(=O)[nH]2)C1 (stereo not drawn) | -7.44%
31 | O=C(O)c1ccccc1-c1ccccc1C(=O)NCc1cccnc1 | -6.64%
32 | CCOC(=O)Cc1csc(NC(=O)C(C)(C)C)n1 | -0.74%
33 | COc1cccc(OCC(O)CN2CCN(CCO)CC2)c1 (stereo not drawn) | -0.73%
34 | CCC(C)NC(=O)c1ccc(N2CCC3(CC2)OCCO3)c([N+](=O)[O-])c1 (stereo not drawn) | -0.6%
35 | CCOCCCNC(=O)C(NC(=O)c1ccccc1O)c1ccccc1 (stereo not drawn) | -1.57%
36 | c1ccc2c(c1)OCC(c1nn3cnnc3s1)O2 (stereo not drawn) | -7.7%
37 | COc1ccc(CN2CN(C(C)C)CSC2=S)cc1 | 96.4% (active)
38 | OCCNCCOc1ccc(Cl)c(Cl)c1 | 78.9% (active)
39 | C=CCn1c2ccccc2c2nnc(SC(CC)C(=O)Nc3nc(C)c(C(=O)OCC)s3)nc21 (stereo not drawn) | 62.5% (active)
40 | CCN1CC(CN(C)Cc2nc(-c3ccc(Cl)cc3)no2)CC1=O (stereo not drawn) | -8.19%
41 | COc1ccc(C2C(C#N)=C(N)Oc3n[nH]c(C)c32)cc1CN1CCN(c2ccc(F)cc2)CC1 (stereo not drawn) | 60.8% (active)
42 | Cc1ccc(S(=O)(=O)Nc2nc(N)n(-c3ccccc3)n2)cc1 | -11%
43 | CS(=O)(=O)N(CC(O)Cn1c2ccccc2c2ccccc21)c1cccc2ccccc12 (stereo not drawn) | 100% (active)
44 | CC1(C)Cc2c(C#N)c(SCc3nc4ccccc4[nH]3)nc(N3CCOCC3)c2CO1 | 34.1%
45 | CC(=O)c1cccc(-n2nnnc2SCC(=O)NNC(=O)C2CCCCC2)c1 | -7.09%
46 | COc1cccc(NC(=O)Nc2nnc(N3CCCCC3C)s2)c1 (stereo not drawn) | 3.59%
47 | COc1ccc(NC(=S)NCCNC(C)=O)cc1 | -3.38%
48 | C[C@@H]1C[C@@H]2O[C@H]2/C=C\C=C\C(=O)Cc2c(Cl)c(O)cc(O)c2C(=O)O1 | 100% (active)
